The values below come from ChEMBL document CHEMBL3988442, “University of Dundee, Small-Polar-MMV Screening Library” (2021).

What all share (set-up): scale not given: direction of the effect not stated beside the values
For assay [1], the target named is Protein translocase subunit SecA (Escherichia coli (strain K12)) (UniProt P10408). As to the kind of experiment: Assay to Identify E. coli SecA ATPase Inhibitors. The format is functional. Conditions: 30 µM.
The target of assay [2] is T1, Ubiquitin-activating enzyme e1, putative (Leishmania donovani (strain BPK282A1)) (UniProt E9BSI1).
T1 sequence (whole entry): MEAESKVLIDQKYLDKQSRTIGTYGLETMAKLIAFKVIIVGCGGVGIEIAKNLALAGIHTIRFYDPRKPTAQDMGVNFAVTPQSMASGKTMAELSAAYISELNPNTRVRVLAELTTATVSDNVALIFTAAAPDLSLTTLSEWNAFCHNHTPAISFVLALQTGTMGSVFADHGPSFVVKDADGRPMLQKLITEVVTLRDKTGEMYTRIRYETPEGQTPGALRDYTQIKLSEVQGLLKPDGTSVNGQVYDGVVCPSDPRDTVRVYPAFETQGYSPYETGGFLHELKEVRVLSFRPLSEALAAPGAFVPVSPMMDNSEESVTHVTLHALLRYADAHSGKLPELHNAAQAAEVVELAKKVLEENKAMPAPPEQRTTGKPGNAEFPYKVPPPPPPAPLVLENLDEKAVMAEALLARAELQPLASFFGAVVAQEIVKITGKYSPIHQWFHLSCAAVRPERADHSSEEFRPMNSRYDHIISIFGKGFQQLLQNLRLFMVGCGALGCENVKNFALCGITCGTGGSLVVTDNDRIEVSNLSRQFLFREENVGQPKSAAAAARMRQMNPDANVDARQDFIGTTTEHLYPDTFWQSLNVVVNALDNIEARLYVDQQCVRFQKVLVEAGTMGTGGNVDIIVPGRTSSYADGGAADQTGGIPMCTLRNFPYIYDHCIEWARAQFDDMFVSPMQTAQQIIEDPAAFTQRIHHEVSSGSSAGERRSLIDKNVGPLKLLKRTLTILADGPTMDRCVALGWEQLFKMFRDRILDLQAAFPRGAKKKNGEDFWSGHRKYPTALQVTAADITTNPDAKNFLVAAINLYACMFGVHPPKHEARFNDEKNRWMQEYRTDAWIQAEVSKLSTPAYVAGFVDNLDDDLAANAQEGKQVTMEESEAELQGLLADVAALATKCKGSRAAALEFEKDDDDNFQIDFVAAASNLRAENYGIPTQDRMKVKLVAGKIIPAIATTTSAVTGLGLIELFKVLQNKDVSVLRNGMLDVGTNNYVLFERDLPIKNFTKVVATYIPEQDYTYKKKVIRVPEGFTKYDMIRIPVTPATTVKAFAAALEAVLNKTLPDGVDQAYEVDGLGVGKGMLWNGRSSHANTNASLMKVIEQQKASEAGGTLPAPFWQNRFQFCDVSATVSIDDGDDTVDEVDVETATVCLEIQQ
As to the kind of experiment: Leishmania donovani Ubiquitin Activating Enzyme (LdE1). The format is functional. Conditions: 30 µM.

Assay [3] has as its target AMP-activated protein kinase, AMPK (Homo sapiens) (UniProt P54646+O43741+P54619+Q9UGJ0+Q9Y478+Q13131+Q9UGI9). The assay can be described thus: AMP-dependent Kinase enzyme assay. An in vitro enzyme assay that detects ADP turnover that is directly proportional to AMPK activity. This uses naive AMPK that is activated during the assay with MK-8722. The format is functional. To be noted: 30 µM.

The target in assay [4] is Sialic acid-binding Ig-like lectin 9 (Homo sapiens) (UniProt Q9Y336). As to the kind of experiment: Hs-Siglec9 ALPHAscreen SOP 20170721. To be noted: 10 µM.
Sialic acid-binding Ig-like lectin 9 (Homo sapiens), sequence (Q9Y336 whole entry): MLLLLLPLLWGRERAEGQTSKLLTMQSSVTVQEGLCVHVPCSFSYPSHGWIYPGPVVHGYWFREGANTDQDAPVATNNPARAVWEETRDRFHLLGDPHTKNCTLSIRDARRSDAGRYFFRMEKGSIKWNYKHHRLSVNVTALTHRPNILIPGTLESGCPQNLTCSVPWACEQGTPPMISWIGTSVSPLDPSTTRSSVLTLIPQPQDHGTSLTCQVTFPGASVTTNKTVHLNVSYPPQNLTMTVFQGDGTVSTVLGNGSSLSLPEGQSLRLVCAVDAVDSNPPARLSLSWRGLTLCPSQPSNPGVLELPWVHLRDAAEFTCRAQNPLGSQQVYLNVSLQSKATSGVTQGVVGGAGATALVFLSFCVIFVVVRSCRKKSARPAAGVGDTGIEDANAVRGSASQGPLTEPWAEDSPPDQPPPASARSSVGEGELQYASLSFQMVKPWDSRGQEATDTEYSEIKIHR
Assay [5] has as its system Trypanosoma cruzi. As to the kind of experiment: Trypanosoma cruzi phosphomannomutase and mannose-1-phosphate guanylyltransferase assay. To be noted: 10 µM. The format is functional.
The target of assay [6] is T2, Arginase-2, mitochondrial (Homo sapiens) (UniProt P78540).
T2 sequence (whole entry): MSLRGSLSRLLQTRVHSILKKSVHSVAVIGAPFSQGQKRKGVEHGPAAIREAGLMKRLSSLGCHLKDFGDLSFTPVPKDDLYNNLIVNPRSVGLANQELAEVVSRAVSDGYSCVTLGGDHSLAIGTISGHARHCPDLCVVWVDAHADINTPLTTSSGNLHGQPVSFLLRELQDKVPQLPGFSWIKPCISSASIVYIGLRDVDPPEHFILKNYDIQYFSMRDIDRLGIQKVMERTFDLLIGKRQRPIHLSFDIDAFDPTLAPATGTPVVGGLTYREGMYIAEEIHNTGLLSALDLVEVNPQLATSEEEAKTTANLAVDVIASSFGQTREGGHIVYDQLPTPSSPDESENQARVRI
As to the kind of experiment: in vitro enzyme assay to detect the production of urea directly proportional to the activity of Arginase II. Also: in the data most compounds retested in dose-response had high values. The format is functional. To be noted: 33.3 µM.

Assay [7] deals with T3, Proteasome subunit beta (Trypanosoma cruzi) (UniProt O96673).
T3 sequence (whole entry): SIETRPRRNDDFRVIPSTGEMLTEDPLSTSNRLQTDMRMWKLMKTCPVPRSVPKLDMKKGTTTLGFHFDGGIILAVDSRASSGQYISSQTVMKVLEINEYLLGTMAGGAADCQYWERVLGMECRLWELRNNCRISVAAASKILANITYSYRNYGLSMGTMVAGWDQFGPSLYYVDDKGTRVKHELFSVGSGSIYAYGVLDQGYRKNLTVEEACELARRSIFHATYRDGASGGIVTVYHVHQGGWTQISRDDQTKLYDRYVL
The assay can be described thus: Trypanosoma cruzi proteasome chymotrypsin-like activity (TcProtChymo) assay. Also: in the data most compounds retested in dose-response had high values. The format is functional. Conditions: 9.37 µM.

For assay [8], the species on record is Homo sapiens. As to the kind of experiment: To identify inhibition of the IFN signalling (Jak-Stat) pathway via expression of an eGFP reporter gene under the control of an IFN-stimulated response element (ISRE) containing MxA promoter. The format is functional. To be noted: 30 µM.
The target in assay [9] is T4, Tyrosyl-tRNA synthetase, putative (Trypanosoma cruzi (strain CL Brener)) (UniProt Q4DSP6).
T4 sequence (whole entry): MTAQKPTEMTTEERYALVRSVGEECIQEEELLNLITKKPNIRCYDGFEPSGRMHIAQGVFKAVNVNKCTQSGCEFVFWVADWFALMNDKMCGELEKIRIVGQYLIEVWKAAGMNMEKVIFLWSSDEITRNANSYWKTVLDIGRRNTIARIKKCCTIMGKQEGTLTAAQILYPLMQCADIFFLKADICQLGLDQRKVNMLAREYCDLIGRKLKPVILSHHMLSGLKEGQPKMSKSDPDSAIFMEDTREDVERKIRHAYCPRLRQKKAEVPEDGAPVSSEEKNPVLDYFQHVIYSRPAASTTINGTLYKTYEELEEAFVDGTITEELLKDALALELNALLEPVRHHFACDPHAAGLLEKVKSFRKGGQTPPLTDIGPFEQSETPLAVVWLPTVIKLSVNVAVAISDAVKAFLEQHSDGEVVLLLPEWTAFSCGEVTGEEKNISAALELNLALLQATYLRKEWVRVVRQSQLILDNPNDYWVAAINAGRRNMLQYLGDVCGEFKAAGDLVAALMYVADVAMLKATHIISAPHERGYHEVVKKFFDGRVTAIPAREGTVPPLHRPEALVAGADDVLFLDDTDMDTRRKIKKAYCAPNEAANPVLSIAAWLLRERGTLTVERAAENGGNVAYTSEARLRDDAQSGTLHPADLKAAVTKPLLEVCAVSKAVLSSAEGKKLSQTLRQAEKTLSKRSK
As to the kind of experiment: Trypanosoma cruzi tyrosyl tRNA synthetase (TcYRS) _High Tyrosine SOP. Also: in the data most compounds retested in dose-response had high values. To be noted: 30 µM. The format is functional.

The target in assay [10] is T4, Tyrosyl-tRNA synthetase, putative (Trypanosoma cruzi (strain CL Brener)). As to the kind of experiment: Trypanosoma cruzi tyrosyl tRNA synthetase (TcYRS) SOP. Conditions: 30 µM. The format is functional.
In assay [11] the target is Chromo domain-containing protein 1 (Saccharomyces cerevisiae (strain ATCC 204508 / S288c) (Baker's yeast)) (UniProt P32657). As to the kind of experiment: ScCHD-1 Enzyme Inhibition Assay. Also: in the data most compounds retested in dose-response had high values. The format is functional. To be noted: 30 µM.
Chromo domain-containing protein 1 (Saccharomyces cerevisiae (strain ATCC 204508 / S288c) (Baker's yeast)), sequence (P32657 whole entry, the tested form may be a part): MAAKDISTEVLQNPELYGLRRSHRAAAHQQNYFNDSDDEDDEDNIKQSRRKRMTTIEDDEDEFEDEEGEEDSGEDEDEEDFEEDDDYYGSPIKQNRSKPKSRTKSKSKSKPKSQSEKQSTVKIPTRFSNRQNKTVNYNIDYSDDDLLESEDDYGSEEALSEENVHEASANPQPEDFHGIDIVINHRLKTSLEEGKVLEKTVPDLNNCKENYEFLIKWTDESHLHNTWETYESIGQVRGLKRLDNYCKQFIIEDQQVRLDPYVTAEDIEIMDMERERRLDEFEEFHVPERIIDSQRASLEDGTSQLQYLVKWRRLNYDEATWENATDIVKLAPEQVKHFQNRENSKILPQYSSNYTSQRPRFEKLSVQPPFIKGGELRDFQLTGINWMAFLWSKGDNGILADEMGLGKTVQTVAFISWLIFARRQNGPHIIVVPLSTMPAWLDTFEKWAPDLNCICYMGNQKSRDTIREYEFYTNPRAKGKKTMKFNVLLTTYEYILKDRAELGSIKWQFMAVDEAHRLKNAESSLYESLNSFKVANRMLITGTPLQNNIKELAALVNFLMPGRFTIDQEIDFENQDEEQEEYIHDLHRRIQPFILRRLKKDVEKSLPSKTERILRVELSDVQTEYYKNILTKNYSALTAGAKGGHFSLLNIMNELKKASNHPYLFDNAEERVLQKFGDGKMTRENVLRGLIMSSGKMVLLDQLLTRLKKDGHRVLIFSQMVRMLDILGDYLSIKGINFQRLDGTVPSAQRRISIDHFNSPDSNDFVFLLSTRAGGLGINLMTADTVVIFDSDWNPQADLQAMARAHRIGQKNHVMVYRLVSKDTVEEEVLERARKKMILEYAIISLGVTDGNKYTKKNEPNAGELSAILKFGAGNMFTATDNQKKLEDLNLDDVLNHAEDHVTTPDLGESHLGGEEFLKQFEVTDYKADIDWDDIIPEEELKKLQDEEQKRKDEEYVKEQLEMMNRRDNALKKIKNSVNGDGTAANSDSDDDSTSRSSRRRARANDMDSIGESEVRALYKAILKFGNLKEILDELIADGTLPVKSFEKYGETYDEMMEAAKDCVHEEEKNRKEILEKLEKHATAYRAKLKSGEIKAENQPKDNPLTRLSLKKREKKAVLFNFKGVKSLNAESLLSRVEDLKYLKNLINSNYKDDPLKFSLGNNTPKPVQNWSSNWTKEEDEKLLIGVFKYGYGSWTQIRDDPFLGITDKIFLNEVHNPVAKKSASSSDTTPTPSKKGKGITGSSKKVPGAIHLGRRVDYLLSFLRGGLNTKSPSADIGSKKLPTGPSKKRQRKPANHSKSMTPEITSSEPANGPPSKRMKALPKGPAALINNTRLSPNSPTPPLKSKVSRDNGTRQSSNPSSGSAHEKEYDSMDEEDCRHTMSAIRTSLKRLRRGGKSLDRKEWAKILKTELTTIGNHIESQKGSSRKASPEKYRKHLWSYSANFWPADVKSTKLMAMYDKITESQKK

The structures appear in SMILES notation. For some assays here: Entries with a potency or affinity are not part of this list.

Protein translocase subunit SecA (Escherichia coli (strain K12)), sequence (P10408 whole entry): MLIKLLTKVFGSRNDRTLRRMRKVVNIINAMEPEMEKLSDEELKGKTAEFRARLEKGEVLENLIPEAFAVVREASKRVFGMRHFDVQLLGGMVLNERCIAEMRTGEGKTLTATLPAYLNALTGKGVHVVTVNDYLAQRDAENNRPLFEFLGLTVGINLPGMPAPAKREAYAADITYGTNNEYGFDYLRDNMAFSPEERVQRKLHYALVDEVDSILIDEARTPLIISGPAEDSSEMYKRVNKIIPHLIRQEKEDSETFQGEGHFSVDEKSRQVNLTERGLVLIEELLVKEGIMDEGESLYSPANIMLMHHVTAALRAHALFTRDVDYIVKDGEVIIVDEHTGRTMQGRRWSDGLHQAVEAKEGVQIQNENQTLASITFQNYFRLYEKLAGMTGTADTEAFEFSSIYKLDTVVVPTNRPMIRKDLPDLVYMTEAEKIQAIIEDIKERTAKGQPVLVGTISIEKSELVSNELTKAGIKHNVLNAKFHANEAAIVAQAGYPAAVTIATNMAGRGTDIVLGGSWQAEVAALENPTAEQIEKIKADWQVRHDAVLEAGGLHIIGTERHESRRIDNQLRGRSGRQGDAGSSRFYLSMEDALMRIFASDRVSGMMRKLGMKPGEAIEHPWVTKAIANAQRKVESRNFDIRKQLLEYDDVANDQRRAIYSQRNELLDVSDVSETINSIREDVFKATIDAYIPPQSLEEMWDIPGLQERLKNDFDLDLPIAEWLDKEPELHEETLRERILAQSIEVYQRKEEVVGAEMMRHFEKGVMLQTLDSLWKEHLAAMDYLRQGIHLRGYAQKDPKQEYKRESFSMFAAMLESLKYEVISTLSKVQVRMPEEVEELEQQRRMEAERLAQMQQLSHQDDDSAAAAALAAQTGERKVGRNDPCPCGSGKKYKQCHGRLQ

For `Cc1cc2n(n1)CC(CNC1CCN(Cc3ccccc3C)CC1)CN2` (stereo not given), the Percent Effect in assay [1] was -8.28%; in assay [2], 0%; in assay [3] it was -15.1%; in assay [4], 13.7%; in assay [5], 0.684%; in assay [6] it was -2.73%. For the same molecule, the Percent Effect in assay [7] was 2.49%; in assay [8], 16.5%; in assay [9], 4.3%; in assay [10] it was 3.7%; in [11] it was -2.06%.
As to `CC(=O)c1cccc(S(=O)(=O)N2CSCC2C(=O)NCC(F)(F)F)c1` (stereo not given), the Percent Effect in [1] is -3.05%; in assay [2], 3.8%; in assay [3] it was 7.23%; in assay [4] it was 3.21%; in [5] it was -0.103%; in assay [6], -7.1%. In addition, the Percent Effect was 10.5% in [7]; 2.46% in [8]; 9.38% in assay [9]; 22.8% in assay [10]; -23.2% in assay [11].
For `CCN(CC)C(=O)Nc1cc2c(cc1SC)OCCO2`, the Percent Effect in assay [1] was -0.336%; in [2], 8.11%; in assay [3], -6.12%; in assay [4], 9.01%; in [5], 3.71%; in [6] it was 27.5%. For the same molecule, the Percent Effect in assay [7] was 3.47%; in [8], -7.38%; in assay [9], 4.95%; in assay [10], 8.54%; in assay [11], -6.4%.
As for `C1CC(NCc2nc(C3CC3)no2)CN(Cc2noc(C3CC3)n2)C1` (stereo not given), the Percent Effect was -2.33% in assay [1]; 24.3% in assay [2]; -2.39% in assay [3]; -3.6% in assay [4]; -6.32% in assay [5]; -12.4% in [6]. In addition, the Percent Effect in [7] was 11.2%; in assay [8] it was 27%; in assay [9], -0.493%; in assay [10], 6.17%; in assay [11], -4.12%.
As for `COc1cccc(-n2c(C)cc(C(=O)NS(C)(=O)=O)c2C)c1`, the Percent Effect in [1] is -2.83%; in assay [2], 20.2%; in assay [3], -2.25%; in assay [4], -3.1%; in assay [5], -4.63%; in [6], 2.28%. The Percent Effect in [7] is 2.21%; in assay [8] it was 8.44%; in assay [9], 6.4%; in assay [10], 13.9%; in [11], -5.99%.
`CCN(C(=O)CN(C)C(c1cccc(F)c1)c1ccccn1)C1CC1` (stereo not given): the Percent Effect in assay [1] is -1.83%; in assay [2], -5.2%; in assay [3], -4.08%; in [4], 9.51%; in assay [5], 6.74%; in assay [6] it was -2.49%. In addition, the Percent Effect is 2.37% in [7]; 4.69% in assay [8]; 6.8% in assay [9]; 7.32% in assay [10]; -10.2% in assay [11].
Regarding `CC(C)c1nnc2n1CCN(C(=O)c1ccc(CN(C)C)cc1)C2`, the Percent Effect in assay [1] was -3.27%; in assay [2] it was -2.6%; in [3], -13.6%; in assay [4] it was -5.41%; in assay [5], -2.84%; in [6], 1.47%. Also, the Percent Effect is 12.5% in assay [7]; 22.6% in assay [8]; 0.952% in assay [9]; -2.35% in assay [10]; -18.4% in [11].
As for `CC(Cn1cncn1)NCc1nncn1C1CCCCC1` (stereo not given), the Percent Effect in assay [1] was -0.337%; in [2] it was 6.94%; in assay [3] it was -10.2%; in assay [4], 13.3%; in assay [5] it was 0.0972%; in [6] it was 12.4%. For the same molecule, the Percent Effect in assay [7] was 14.4%; in assay [8], -15.2%; in assay [9] it was 8.42%; in [10], 15.4%; in assay [11] it was -5.04%.
Turning to `COc1cccc(S(=O)(=O)CCN2CCC3(CC2)OCCO3)c1`, the Percent Effect in assay [1] was -7.81%; in assay [2] it was 2.67%; in assay [3], -4.97%; in assay [4], 6.11%; in [5], 3.99%; in [6] it was 5.21%. Moreover, the Percent Effect is 6.45% in [7]; 6.75% in [8]; 3.83% in [9]; 6.17% in assay [10]; -5.65% in assay [11].
Take `COCCN1CCC2(CC1)CC(COC)N(c1ncccn1)C2` (stereo not given): the Percent Effect in assay [1] is -4.36%; in [2] it was 7.79%; in assay [3], 1.21%; in assay [4] it was 1.5%; in [5], 1.48%; in assay [6], -19.3%. The Percent Effect in assay [7] was 7.99%; in assay [8] it was -6.06%; in assay [9] it was 3.23%; in assay [10], 3.7%; in assay [11], 1.23%.
